Test results from PubChem BioAssay (NCATS).
Records with an inconclusive call do not appear. Active and inactive are the calls of the source. Unless noted, calls come from the whole dose curve.

Assays:
[1] = molecular target: Protein phosphatase 1D (Homo sapiens) (UniProt O15297); assay: RapidFire Mass Spectrometry qHTS Assay for Modulators of WT P53-Induced Phosphatase 1 (WIP1) (AID 1347424; active = well fitted curve in the direction sought with a large enough effect; an effect the other way counts as inactive or inconclusive;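 note: amount of dephosphorylated VEPPL-S-QETFS peptide product formed by WIP1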; note: potency is the fitted concentration of half-maximal effect)
Sequence of Protein phosphatase 1D (Homo sapiens) (O15297 whole entry, looked up): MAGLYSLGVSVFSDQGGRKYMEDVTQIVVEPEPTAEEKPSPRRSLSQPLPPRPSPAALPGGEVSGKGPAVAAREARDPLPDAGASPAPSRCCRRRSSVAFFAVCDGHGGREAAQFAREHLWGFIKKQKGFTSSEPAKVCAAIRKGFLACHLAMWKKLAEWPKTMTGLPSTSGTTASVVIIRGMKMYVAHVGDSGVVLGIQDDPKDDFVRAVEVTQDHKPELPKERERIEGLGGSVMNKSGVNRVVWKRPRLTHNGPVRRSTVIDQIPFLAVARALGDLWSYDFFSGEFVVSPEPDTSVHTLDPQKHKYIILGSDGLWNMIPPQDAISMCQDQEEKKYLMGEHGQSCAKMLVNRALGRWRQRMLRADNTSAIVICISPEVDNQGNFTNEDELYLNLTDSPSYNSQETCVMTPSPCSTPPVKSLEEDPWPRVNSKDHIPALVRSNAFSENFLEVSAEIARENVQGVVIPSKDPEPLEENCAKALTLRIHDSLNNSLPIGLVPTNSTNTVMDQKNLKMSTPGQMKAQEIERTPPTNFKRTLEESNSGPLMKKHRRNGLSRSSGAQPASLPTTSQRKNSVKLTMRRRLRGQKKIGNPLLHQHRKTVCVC
Outline: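 Mass-spectrometric measurement of dephosphorylated peptide after a 5 min room-temperature reaction of 10 nM WIP1 with 2 uM phosphopeptide, following 1 h compound preincubation in 30 mM MgCl2 buffer.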

[2] = molecular target: Protein phosphatase 1D (Homo sapiens) (UniProt O15297); assay: Rhodamine-PBP qHTS Assay for Modulators of WT P53-Induced Phosphatase 1 (WIP1) (AID 1347425; active = well fitted curve in the direction sought with a large enough effect; an effect the other way counts as inactive or inconclusive)
Outline: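 WIP1 (5 nM final) was preincubated with compound for 1 hour at room temperature. It then dephosphorylated 10 uM VEPPL-pS-QETFS peptide in Tris-HCl pH 7.5 with 30 mM MgCl2. Released Pi was detected by 10 uM Rh-PBP fluorescence (ex 525/em 598 nm) read at 1-min intervals for 11 min, as delta f1 - f0.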

[3] = Primary qHTS for inhibitors of SARS-S pseudo-typed particle cell entry (AID 1479145); note: nearly all actives have a fitted effect of over 45% in size; note: potency is the fitted concentration of half-maximal effect
[4] = Primary qHTS for Huh7 cytotoxicity: counterscreen for inhibitors of MERS-S pseudotyped particle cell entry (AID 1479147); note: potency is the fitted concentration of half-maximal effect
[5] = Primary qHTS for inhibitors of MERS-S pseudo-typed particle cell entry (AID 1479149); note: nearly all actives have a fitted effect of over 60% in size; note: potency is the fitted concentration of half-maximal effect
[6] = Primary qHTS for Vero E6 cytotoxicity: counterscreen for inhibitors of SARS-S pseudo-typed particle cell entry (AID 1479150)
[7] = Primary qHTS for inhibitors of La Crosse Virus (LACV) - induced cell death in SH-SY5Y cells (AID 1508616; active = well fitted curve in the direction sought with a large enough effect; an effect the other way counts as inactive or inconclusive;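 note: top concentration of the series differs between compounds; higher means more rescue of cells from virus-induced death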)
Outline: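 Cytopathicity rescue screen: compounds pinned onto SH-SY5Y cells, which are then infected with LACV (MOI 0.01) and held 6 days at 37C. Percent activity is scaled between infected DMSO control and uninfected DMSO control.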

[8] = molecular target: Calcium and integrin-binding protein 1 (Homo sapiens) (UniProt Q99828); assay: Primary qHTS for Identification of Calcium Integrin Binding Protein 1 (CIB1) Competitor (AID 1508620; active = well fitted curve in the direction sought with a large enough effect; an effect the other way counts as inactive or inconclusive;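 note: GST tagged CIB1 binding a fluorescein labelled alphaIIb integrin peptide tracer; top concentration of the series differs between compounds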)
Sequence of Calcium and integrin-binding protein 1 (Homo sapiens) (Q99828 whole entry, looked up): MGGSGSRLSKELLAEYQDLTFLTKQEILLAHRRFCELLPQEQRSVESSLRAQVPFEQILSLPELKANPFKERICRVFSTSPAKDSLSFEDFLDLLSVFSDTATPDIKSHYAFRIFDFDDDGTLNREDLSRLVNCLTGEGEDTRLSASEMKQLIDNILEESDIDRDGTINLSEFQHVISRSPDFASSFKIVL
Outline: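 Fluorescence polarization competition: CIB1-GST (1 uM final) preincubated with compound 15 min at room temperature, then FITC-labeled alphaIIb peptide (100 nM final) added for another 15 min. Polarization read at Ex 480/Em 540.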

[9] = qHTS to identify inhibitors of the type 1 interferon - major histocompatibility complex class I in skeletal muscle: primary screen against the NCATS Pharmaceutical Collection (AID 1347407; active = well fitted curve in the direction sought with a large enough effect; an effect the other way counts as inactive or inconclusive;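 note: luminescence of HiBiT knocked into endogenous HLA-B as interferon-induced MHC class I level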)
Outline: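 Luminescence from HiBiT-tagged endogenous HLA-B*08:01 served as the read-out of IFN-beta-induced MHC class I in CRISPR-engineered C25cl48 myoblasts. Cells received 4 ng/ml IFN-beta plus compound (high final 46 uM, […]) for 24 h.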

[10] = Counterscreen qHTS for small molecule stabilizers of the endoplasmic reticulum resident proteome: GLuc-NoTag assay (AID 1508627; active = well fitted curve in the direction sought with a large enough effect; an effect the other way counts as inactive or inconclusive; note: series mostly up to about 76 µM)
Outline: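 Secreted GLuc lacking the SERCaMP modification is measured in SH-SY5Y cells exposed to compound for 19 h and then to thapsigargin (100 nM, 4 h) to deplete ER calcium; hits retested at 11 concentrations, up to 76.6 uM.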

[11] = Confirmatory qHTS for small molecule stabilizers of the endoplasmic reticulum resident proteome: Secreted ER Calcium Modulated Protein (SERCaMP) assay (AID 1508628; active = well fitted curve in the direction sought with a large enough effect; an effect the other way counts as inactive or inconclusive; note: potency is the fitted concentration of half-maximal effect; nearly all actives have a fitted effect of over 40% in size)
Outline: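 GLuc-SERCaMP-expressing SH-SY5Y cells, pretreated 16 h with compound, are challenged with thapsigargin to empty ER calcium stores; after 4 h, coelenterazine is added directly to the medium and luminescence is imaged.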

Measured: Potency

C[C@H](N)[C@H](O)c1ccc(O)c(O)c1
active: [1] 2 µM
not listed: [9] | [10] | [11]
inactive: all other assays above

CCOC(=O)C(c1c(O)c2ccccc2oc1=O)c1c(O)c2ccccc2oc1=O
inactive: [9] | [1] | [2] | [8]

Oc1c(Cl)cc(Cl)c2cccnc12
inactive: [3]

Nc1c(CC(=O)O)cccc1C(=O)c1ccc(Br)cc1
inactive: [3] | [4] | [5] | [6]

[O-][n+]1ccccc1SSc1cccc[n+]1[O-]
inactive: [3]

NC(=O)CC[C@@H](N)C(=O)O
inactive: [3] | [4] | [5] | [6]

CC(=O)Oc1ccc(C(c2ccc(OC(C)=O)cc2)c2ccccn2)cc1
active: [3] 1.41 µM
inactive: [4] | [5]

NCC1CCC(C(=O)Oc2ccc(CCC(=O)O)cc2)CC1 (stereo not given)
inactive: [3] | [4] | [5] | [6]

COc1ccc2c3c1O[C@H]1[C@@H](O)C=C[C@H]4[C@@H](C2)N(C)CC[C@@]341
inactive: [1] | [2] | [8]

CC(O)COc1ccccc1 (stereo not given)
inactive: [3] | [4] | [5] | [6]

O=C1C(CCS(=O)c2ccccc2)C(=O)N(c2ccccc2)N1c1ccccc1 (stereo not given)
inactive: [3] | [4] | [5] | [6]

NC(=O)CCCCC1CCSS1 (stereo not given)
inactive: [3] | [4] | [5] | [6]

C/C(=N/NC(=O)c1ccncc1)C(=O)O
inactive: [3] | [4] | [5] | [6]

CCOP(=S)(OCC)O/N=C(\C#N)c1ccccc1
inactive: [1] | [2] | [7] | [8]

NCCc1cnc[nH]1
inactive: [3] | [4] | [5] | [6]

C[C@H]1COc2c(C3(N)CC3)c(F)cc3c(=O)c(C(=O)O)cn1c23
inactive: [3] | [4] | [5] | [6]

CCN[C@H]1C[C@H](C)S(=O)(=O)c2sc(S(N)(=O)=O)cc21
inactive: [3] | [4] | [5] | [6]

CCCCCCCCCCCCCCCC[n+]1ccccc1
active: [3] 3.16 µM | [4] 11.2 µM | [5] 7.08 µM

CC1N=C(N)OC1c1ccccc1 (stereo not given)
inactive: [1] | [2] | [8]

Clc1ccc(CSC(Cn2ccnc2)c2ccc(Cl)cc2Cl)cc1 (stereo not given)
inactive: [1] | [2] | [4] | [7] | [8]

CCOc1cc(N)c(Cl)cc1C(=O)NCC1CN(Cc2ccc(F)cc2)CCO1 (stereo not given)
inactive: [3] | [4] | [5] | [6]

C[C@H]1O[C@@H](O[C@H]2CC[C@@]3(C)[C@H](CC[C@@H]4[C@@H]3C[C@@H](O)[C@]3(C)[C@@H](C5=CC(=O)OC5)CC[C@]43O)C2)C[C@H](O)[C@@H]1O[C@H]1C[C@H](O)[C@H](O[C@H]2C[C@H](O)[C@H](O[C@@H]3O[C@H](CO)[C@@H](O)[C@H](O)[C@H]3O)[C@@H](C)O2)[C@@H](C)O1
active: [3] 0.891 µM | [4] 1 µM
inactive: [5]

CCCCCCCCCCCCCCCCCCNC(=O)OC1CCN(C(=O)OC[C@H](COC(=O)N(Cc2cccc[n+]2CC)C(=O)c2ccccc2OC)OC)CC1
active: [3] 25.1 µM
inactive: [4]

CCN1CCCC(OC(=O)C(c2ccccc2)c2ccccc2)C1 (stereo not given)
inactive: [3] | [4] | [5] | [6]

C[C@@H]1C[C@H]2[C@@H]3CCC4=CC(=O)C=C[C@]4(C)[C@@]3(F)[C@@H](O)C[C@]2(C)[C@H]1C(=O)CO
inactive: [3] | [4] | [5] | [6]

C[C@]12CC[C@H]3[C@@H](CCC4=CC(=O)CC[C@@H]43)[C@@H]1CC[C@@H]2O
inactive: [1] | [2] | [7] | [8]

CC[C@H](NC(C)C)[C@H](O)c1ccc(O)c2[nH]c(=O)ccc12
inactive: [3] | [4] | [5] | [6]

CCCCOc1ccc(CC(=O)NO)cc1
inactive: [3] | [4] | [5] | [6]

OCC(CO)N[C@H]1C[C@](O)(CO)[C@@H](O)[C@H](O)[C@H]1O
inactive: [3] | [4] | [5] | [6]

c1ccc2c(c1)Sc1ccccc1N2CC1CN2CCC1CC2 (stereo not given)
inactive: [1] | [2] | [6] | [8]

Oc1ccc2[nH]cc(CCCCN3CC=C(c4ccccc4)CC3)c2c1
inactive: [1] | [2] | [7] | [8] | [10]
active: [11] 12.6 µM

Nc1ccc2cc3ccc(N)cc3nc2c1
active: [3] 14.1 µM

COc1ccc2c(c1OC)C(=O)O[C@@H]2[C@H]1c2c(cc3c(c2OC)OCO3)CCN1C
inactive: [3] | [4] | [5] | [6]

CCCCCCCCCCCCCCCC[N+](C)(C)Cc1ccccc1
inactive: [4]
active: [3] 7.94 µM

CC(=O)N(CC(O)CN(C(C)=O)c1c(I)c(C(=O)NCC(O)CO)c(I)c(C(=O)NCC(O)CO)c1I)c1c(I)c(C(=O)NCC(O)CO)c(I)c(C(=O)NCC(O)CO)c1I (stereo not given)
inactive: [3] | [4] | [5] | [6]

COC(=O)Nc1nc2ccc(S(=O)c3ccccc3)cc2[nH]1 (stereo not given)
inactive: [3] | [4] | [5]

CN1[C@@H]2CC[C@H]1CC(NC(=O)n1c(=O)[nH]c3ccccc31)C2 (stereo not given in full)
inactive: [3] | [4] | [5] | [6]

O=C(O)CCNC(=O)c1ccccc1
inactive: [3] | [4] | [5] | [6]

CCC(=O)c1ccc(O)cc1
inactive: [3] | [4] | [5] | [6]

C[C@@]12C(=O)OC(=O)[C@]1(C)C1CCC2O1
active: [3] 14.1 µM | [4] 22.4 µM

O=C(O)CCC(=O)OC[C@@H](NC(=O)C(Cl)Cl)[C@H](O)c1ccc([N+](=O)[O-])cc1
inactive: [3] | [4] | [5] | [6]
